A short description of the experiment: NCI Yeast Anticancer Drug Screen. Data for the wt1 strain (AID 149).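 Note: 0% = growth of vehicle-treated wt1 cultures.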 As to conditions: S. cerevisiae wt1 strain (SPY 50644) growth inhibition, active compounds read high. How it is done: Growth inhibition of yeast strains with defined genetic alterations is measured as a screen for potential anti-cancer activity. Selected strains with alterations in DNA damage repair or cell cycle control were exposed to compounds and growth inhibition was measured relative to vehicle treated controls. The strain used in this assay is wt1

Our source for the growth inhibition values is PubChem BioAssay (NCI).

About 79,000 compounds went through this panel and 15% of them were active in at least one assay; those are over-represented in the sample as a whole. A number with no mark means an inactive call. Activity calls are given as the source filed them. Cut-off read from the data, not from the text of the source: active = growth inhibition above about 70%; inactive = the rest.

On to `Nc1nc(N)c2c(n1)CCC(S(=O)(=O)c1ccc3ccccc3c1)C2` (stereo not given), for which the growth inhibition (at 1.2 µM) was -2%; the growth inhibition (at 3.7 µM) was 14%; the growth inhibition (at 11.0 µM) was 12%; the growth inhibition (at 33.0 µM) is 19%; the growth inhibition (at 100.0 µM) was 15%.

In the case of `Oc1ccc(Br)cc1C=NC1CCCCC1`, the growth inhibition was -24% (at 1.2 µM); -18% (at 3.7 µM); 6% (at 11.0 µM); 91% (active) (at 33.0 µM); 99% (active) (at 100.0 µM).

`CCOC(=O)[C@]1(Br)CC[C@@]1(Br)C(=O)OCC`: the growth inhibition was -44% (at 1.2 µM); -33% (at 3.7 µM); -3% (at 11.0 µM); 98% (active) (at 33.0 µM); 99% (active) (at 100.0 µM).

Take `O=C(CNS(=O)(=O)Cc1ccccc1)NNc1ccccc1`: the growth inhibition reads like this: (at 1.2 µM) -1%; (at 3.7 µM) 5%; (at 11.0 µM) 4%; (at 33.0 µM) 23%; (at 100.0 µM) 36%.

For the compound `O=C1C(Cl)=C(Cl)C(Cl)(Cl)C(Cl)C1(Cl)Cl` (stereo not given), the growth inhibition reads like this: (at 1.2 µM) 2%; (at 3.7 µM) 5%; (at 11.0 µM) 21%; (at 33.0 µM) 94% (active); (at 100.0 µM) 99% (active).

For the compound `O=C(/C=C/c1cccc2ccccc12)c1ccc(Cl)cc1`, the growth inhibition is, setting by setting: (at 1.2 µM) -30%; (at 3.7 µM) -19%; (at 11.0 µM) -28%; (at 33.0 µM) -34%; (at 100.0 µM) -45%.

Consider `CCCc1[nH]nc(C(N)=O)c1N=NN(C)C`, for which the growth inhibition is, setting by setting: (at 1.2 µM) -6%; (at 3.7 µM) -4%; (at 11.0 µM) -7%; (at 33.0 µM) -4%; (at 100.0 µM) 5%.

Turning to `CCOC(=O)Nc1ccc2c(c1)Cc1ccccc1-2`, the growth inhibition is -2% (at 1.2 µM); 5% (at 3.7 µM); 11% (at 11.0 µM); 7% (at 33.0 µM); 10% (at 100.0 µM).
